From PubChem
PostGolgi ctrl = yeast control strain growth, post-Golgi counter-screen; efflux-deficient yeast background strain, growth absorbance A615, 16 h; inhibition, % at 10 µM; 98,000 compounds, 5% hits; AID 738
CYP2C9 inh = blocks human cytochrome P450 2C9 | P11712 | CYP2C9 Supersomes, luciferin-H conversion, luminescence | inhibition, % at 5 µM | 96,000 compounds, 20% hits | AID 777;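 active = blocking of liver enzyme CYP2C9 beyond about 50% at 5 µM, limit read from the data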
Target sequence (P11712 whole entry, looked up): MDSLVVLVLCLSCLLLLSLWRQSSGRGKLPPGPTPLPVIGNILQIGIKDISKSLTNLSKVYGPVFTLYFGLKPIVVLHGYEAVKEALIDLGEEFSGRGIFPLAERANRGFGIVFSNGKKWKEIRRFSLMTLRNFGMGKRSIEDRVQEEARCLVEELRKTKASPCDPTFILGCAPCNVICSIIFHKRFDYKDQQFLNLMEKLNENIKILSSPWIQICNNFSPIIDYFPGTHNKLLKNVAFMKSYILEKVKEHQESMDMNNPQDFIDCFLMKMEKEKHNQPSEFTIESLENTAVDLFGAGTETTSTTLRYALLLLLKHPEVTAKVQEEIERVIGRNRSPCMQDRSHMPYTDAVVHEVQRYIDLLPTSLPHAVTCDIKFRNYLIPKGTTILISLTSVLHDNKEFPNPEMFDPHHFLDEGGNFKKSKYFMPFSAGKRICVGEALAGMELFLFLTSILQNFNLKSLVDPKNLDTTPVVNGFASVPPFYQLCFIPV
CYP2C9 activ = increases human cytochrome P450 2C9 activity; AID 1024; recombinant CYP2C9, luciferin-H conversion, luminescence; stronger effect = higher value; factor 1 = untreated enzyme, 0 = blocked; activation factor at 5 µM; P11712; 96,000 compounds, 1.4% hits;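 active = activation factor of 2 or more for CYP2C9 at a 5 µM dose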
CYP2C19 act = increases human CYP2C19 enzyme activity; P33261; recombinant CYP2C19, luciferin-H EGE luminescence; stronger effect = higher value; 0 = fully inhibited enzyme, 1 = untreated enzyme; activation factor at 5 µM; 96,000 tested, under 10 active; AID 1025;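 active = activation factor of at least 2 at 5 µM in the primary screen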
PostGolgi yeast = growth inhibition of a yeast mutant, post-Golgi transport screen | post-Golgi transport phenotypic cell assay | inhibition, % at 10 µM | 98,000 compounds, 0.9% hits;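 note: yeast cells grown in 1536-well plates; yeast grown about 18 h at 30C before absorbance read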
CYP2C19 inh = blocks human cytochrome P450 2C19; P33261; CYP2C19 Supersomes, luciferin-H EGE luminescence, 30 min; inhibition, % at 5 µM; 96,000 compounds, 21% hits; AID 778;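 active = CYP2C19 inhibition above a set limit at 5 µM in the primary screen, cut at about 50% in these data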
Each line names hits and unclear results; the compound was inactive in the other large screens. The list is a sample of the results. Cut-off read from the data, not from the text of the source, unless noted: active = inhibition above about 30%; inactive = the rest.

Cc1ccc(OCc2nc(-c3ccccc3)no2)c(C)c1	CYP2C9 inh 58.6, CYP2C19 inh 72.3
CCCCCCS(=O)Cc1ccccc1 (stereo not given)	CYP2C19 inh 91
Nn1c(-c2cccs2)nc2sc3c(c2c1=O)CCCC3	CYP2C9 inh 99.7, CYP2C19 inh 81.0
CCOC(=O)c1cnn(-c2nc(SC)nc3sc4c(c23)CCCC4)c1N	PostGolgi ctrl 76, CYP2C9 inh 63
C=CC(O)Cc1c(C)n[nH]c1C (stereo not given)	none
O=C(NCCCN1CCOCC1)c1csc2c1CCCC2	none
COc1ccccc1S(=O)(=O)Cc1ccc(C(=O)NC(C)c2ccc3c(c2)OCCO3)o1 (stereo not given)	CYP2C9 inh 61.6, CYP2C19 inh 52.5
CCN(CC)S(=O)(=O)c1cccc(C(=O)Oc2cccnc2)c1	none
Cc1ccc(CNC(=O)CCNC(=O)Cn2ccc3ccccc3c2=O)o1	none
COc1ccc(CNC(=O)CCNS(=O)(=O)c2ccc(C)cc2)cc1	none
Cc1ccc(Nc2nc(N)nc(CN3CCN(Cc4ccc5c(c4)OCO5)CC3)n2)cc1Cl	CYP2C9 inh 74.3, CYP2C19 inh 59.8
COC(=O)CN(n1cnnc1)S(=O)(=O)c1ccc(C)cc1	none
Cc1cc(C(=O)CN2C(=O)NC(Cc3c[nH]c4ccccc34)C2=O)c(C)n1C (stereo not given)	CYP2C19 inh 67
CCC(O)CNc1nc(-n2nc(C)cc2C)nc2sc3c(c12)CCCC3 (stereo not given)	none (no result: PostGolgi ctrl, PostGolgi yeast)
C(#Cc1ccccc1)CN1CCN(c2ccccn2)CC1	CYP2C9 inh 76.1, CYP2C19 inh 98.5
O=C(NCc1ccccc1)c1c[nH]c2ccc(S(=O)(=O)Nc3ccc4c(c3)OCCO4)cc2c1=O	CYP2C9 inh 89
CN1CC2CCCC3(C1)C(=O)NC1(CCCCC1)N=C23 (stereo not given)	none
CO/N=C(/CS(=O)(=O)c1ccc(C)cc1)c1ccc(OC)cc1	CYP2C19 inh 99.1
NC(=O)CS(=O)(=O)c1nc2ccccc2n1Cc1ccccc1F	none
COc1ccc(-n2cnnc2SCC(=O)N(C)C2CCS(=O)(=O)C2)cc1 (stereo not given)	none
O=C(COc1ccc2ccccc2c1)NCCn1ccc2ccccc21	PostGolgi ctrl 48
COCc1c(C)cc(C)c(/C=N/O)c1C	none (no result: PostGolgi ctrl, PostGolgi yeast)
COC(=O)C1=C(C)Nc2nc(-c3ccccc3)nn2C1c1ccc(C)o1 (stereo not given)	CYP2C9 inh 71, CYP2C19 inh 66
O=c1n(Cc2ccc(Cl)cc2)c2sc3c(c2c2ncnn12)CCCC3	PostGolgi ctrl 93, CYP2C9 inh 85
CN1C(=O)CC(N2CCN(c3ccc(Cl)c(Cl)c3)CC2)C1=O (stereo not given)	none
O=C(COCCOCC(=O)N(c1ccccn1)C1CCCCC1)N(c1ccccn1)C1CCCCC1	none (no result: CYP2C9 inh, CYP2C9 activ, CYP2C19 act, CYP2C19 inh)
CC(C)CNC(=O)C1CCN(c2ccc(S(=O)(=O)N3CCOCC3)cc2Cl)CC1	CYP2C9 inh 56
COC(=O)C1CCN(C(=O)COC(=O)CC(NC(N)=O)c2ccc(Cl)cc2)CC1 (stereo not given)	none
O=C(CSc1ncn(-c2ccccc2)n1)Nc1ccc2c(c1)OCCO2	none
C/C(CC(=O)Nc1ccccn1)=N\NC(=O)Cc1cccc2ccccc12	none
COc1ccccc1C(=O)Nc1ccccc1N1CCOCC1	none
COc1ccc2c(=O)c(C(=O)NCCc3ccc(OC)c(OC)c3)c[nH]c2c1	CYP2C9 inh 53.5
O=C(NN=C1CCCC1)C(=O)Nc1cccc(C(F)(F)F)c1	none
COc1ccc(OCC(=O)N2CCN(C(=O)Cc3ccccc3)CC2)cc1	none
CCOC(=O)c1c(N)nn(C(C)=O)c1-c1ccccc1	none
CCn1c(SCC(=O)Nc2nc(-c3ccccc3)cs2)nnc1-c1ccccc1O	PostGolgi ctrl 41.8, CYP2C9 inh 95.3, CYP2C19 inh 89.1
Cc1ccc2c(c1)nnn2C1CCN(S(=O)(=O)c2ccc(C(=O)N(C)C3CCCCC3)cc2)CC1	none
C=CCn1c(SCC(=O)NCCOC)nc2scc(-c3ccco3)c2c1=O	CYP2C9 inh 82.9, CYP2C19 inh 78.4
Cc1ccc(S(=O)(=O)NC(C)C(=O)Nc2ccc(C(N)=O)cc2)cc1 (stereo not given)	none
CC(=O)Nc1sc2c(c1C(c1cccs1)N1CCOCC1)CCCC2 (stereo not given)	PostGolgi ctrl 42
CC(C)Cn1c(CN2CCCCC2C)nc2c1c(=O)n(C)c(=O)n2C (stereo not given)	none
COCCCn1c(SCC(=O)NC2CCCC2)nnc1-c1ccco1	none
O=C(CSC1=NCCS1)N1CCOCC1	none
CN1C(=O)C(=C2CCCCCC2)SC1=S	none
Cc1ccccc1NC(=O)C1CC(=O)N(c2ccccc2F)C1 (stereo not given)	none
CC1CCN(c2c(NCC3CCC(C(=O)N4CCc5ccccc5C4)CC3)c(=O)c2=O)CC1 (stereo not given)	none
CCOC(=O)C1=C(C)NC(=O)NC1c1ccccc1OCc1c(F)cccc1Cl (stereo not given)	CYP2C9 inh 70
CCCOc1ccc(N2C(=O)CC(N(CCc3ccc(OC)cc3)C(=O)c3cccc(F)c3)C2=O)cc1 (stereo not given)	CYP2C9 inh 58, CYP2C19 inh 62
COCCNc1oc(COc2cccc(C)c2)nc1C#N	CYP2C19 inh 57
Cc1ccc(O)c(-c2cc(-c3ccccc3C)[nH]n2)c1	PostGolgi ctrl 86.2, CYP2C9 inh 98.0, CYP2C19 inh 81.6
CCN(CC)S(=O)(=O)c1cc([N+](=O)[O-])ccc1NNC(=O)Nc1ccccc1OC	CYP2C9 inh 63, CYP2C19 inh 51
CCOC(=O)c1c(CN2CCCCC2)oc2ccc(O)cc12	none
COc1ccc(-c2c3c(nc4sc5c(Cl)nc(C)nc5c24)CCC3)cc1	CYP2C9 inh 58
O=C(CC1(O)C(=O)Nc2ccccc21)c1ccccc1 (stereo not given)	none
CCOC(=O)c1sc(NC(=O)CSc2nnc(-c3ccco3)n2CC)c(C(=O)OCC)c1C	CYP2C9 inh 96.3
COc1ccccc1CNc1nc2nc(C)cc(=O)n2[nH]1	none
CC(=O)Nc1ccc(S(=O)(=O)Nc2nnc(C(C)(C)C)s2)cc1	none
O=C(Nc1ccccc1C(=O)NCCN1CCOCC1)c1ccco1	none
Cc1cc(C(=O)OCC(=O)Nc2ncc(C(F)(F)F)cc2Cl)c(C)o1	none
COc1ccc(CN2CC(C(=O)NCc3cccc(OC)c3)CC2=O)cc1 (stereo not given)	none
CCOc1ccccc1NC(=O)C1CC(=O)n2ncnc2N1 (stereo not given)	none
COC(=O)c1ccc(N/C=C/C(=O)c2ccc(OC)c(OC)c2)cc1	none
Cc1cc(/C=C(/C#N)c2cccc(Cl)c2)c(C)n1C	PostGolgi ctrl 42.9
COc1ccc(/C(C)=N/NC(=O)c2ccc(N(C)C)cc2)cc1	none
COc1ccc(CCNC(=O)CCN2C(=O)COc3ccc(C)cc32)cc1OC	none
CCCN(C(=S)Nc1ccccc1)C1CCS(=O)(=O)C1 (stereo not given)	none
COc1cccc(N2CC(O)=C(c3ccccc3)C2=N)c1	none
Cc1nc(-c2ccccc2)sc1-c1nc(-c2cccnc2)ncc1S(=O)(=O)c1ccccc1	PostGolgi ctrl 32, CYP2C9 inh 77
Cn1ccnc1SC(=O)N1c2ccccc2Sc2ccccc21	CYP2C9 inh 97.0, CYP2C19 inh 83.9
O=C(O)[C@H](Cc1ccccc1)NC(=O)N1CCOCC1	none
CCOC(=O)N1CCC(N2C(=O)c3ccc(C(=O)O)cc3C2=O)CC1	none
Cc1ccc(C(C)C)c(OCC(=O)Nc2ccccc2N2CCN(C)CC2)c1	CYP2C9 inh 86.8, CYP2C19 inh 68.9
O=C(c1ccc(CS(=O)(=O)c2ccc(Br)cc2)o1)N1CCN(c2ncccn2)CC1	CYP2C9 inh 80.9, CYP2C19 inh 56.1
